Compound activity as filed in PubChem BioAssay.
This is a sample that favours compounds with a hit; in the whole collection about 1.1% have one here.
LAP4 TOR yeast: modulators of LAP4-GFP expression in yeast, primary screen, S. cerevisiae, multiplex flow cytometry, MLPCN library | actives 0.34% (n = 320,000) | AID 2023, 2009 | 3 h; median GFP as percent of DMSO wells | GFP response vs DMSO, % at 10 µM;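 active = GFP response vs DMSO above a set limit, about the screen mean plus 3 SD, cut at about 150% in these data; inconclusive = under 70 cell events counted for the yeast strain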
VLA-4 inh: inhibition in human VLA-4 binding assay, primary screen, VLA-4 allosteric modulator project, MLPCN library, flow cytometry, VLA-4 expressing cells; Integrin alpha-4 (Homo sapiens), P13612; ligand binding flow cytometry; inhibition, % (about 7 µM as worked out from the volumes in the protocol); actives 0.2% (n = 330,000); AID 2557, 2010; in the data active = inhibition above about 50%
Target sequence (P13612 whole entry, looked up): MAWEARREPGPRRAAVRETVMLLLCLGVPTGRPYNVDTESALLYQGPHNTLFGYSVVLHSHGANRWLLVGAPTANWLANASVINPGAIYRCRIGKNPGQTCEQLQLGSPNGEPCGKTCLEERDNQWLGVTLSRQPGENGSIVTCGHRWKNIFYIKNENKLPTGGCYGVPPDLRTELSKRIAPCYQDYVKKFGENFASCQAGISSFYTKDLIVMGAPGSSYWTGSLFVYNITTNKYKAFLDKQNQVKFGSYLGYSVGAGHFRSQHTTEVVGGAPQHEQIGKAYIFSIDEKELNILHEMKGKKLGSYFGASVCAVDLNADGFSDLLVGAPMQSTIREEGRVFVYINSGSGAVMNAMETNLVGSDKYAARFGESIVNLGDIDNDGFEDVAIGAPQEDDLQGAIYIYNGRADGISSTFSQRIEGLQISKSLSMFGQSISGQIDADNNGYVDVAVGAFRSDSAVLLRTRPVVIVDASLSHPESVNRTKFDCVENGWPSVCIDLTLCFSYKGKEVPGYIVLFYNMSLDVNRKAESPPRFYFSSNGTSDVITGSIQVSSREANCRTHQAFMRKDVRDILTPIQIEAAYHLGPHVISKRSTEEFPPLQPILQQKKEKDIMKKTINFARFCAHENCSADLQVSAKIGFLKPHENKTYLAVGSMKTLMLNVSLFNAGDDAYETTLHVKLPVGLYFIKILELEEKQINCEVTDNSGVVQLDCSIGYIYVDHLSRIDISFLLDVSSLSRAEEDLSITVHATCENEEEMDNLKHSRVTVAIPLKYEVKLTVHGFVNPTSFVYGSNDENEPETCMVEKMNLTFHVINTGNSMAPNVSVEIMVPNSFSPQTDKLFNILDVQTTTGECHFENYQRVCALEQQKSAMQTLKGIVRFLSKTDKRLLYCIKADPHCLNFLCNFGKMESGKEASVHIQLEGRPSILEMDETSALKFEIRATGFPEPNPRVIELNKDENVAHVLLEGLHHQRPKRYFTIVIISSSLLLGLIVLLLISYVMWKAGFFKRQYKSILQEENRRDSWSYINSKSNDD
CIT2-GFP yeast: modulators of CIT2-GFP expression in yeast, primary screen, S. cerevisiae, GFP fusion, multiplex flow cytometry, MLPCN library; S. cerevisiae CIT2-GFP strain, 3 h; 100 means same as DMSO wells; GFP response vs DMSO, % at 10 µM; actives 0.065% (n = 320,000); AID 2029, 2009;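 active = GFP response relative to DMSO above a set limit, near the screen mean plus 3 SD, cut at about 150% in these data; inconclusive = Fewer than 70 cells measured for a yeast strain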;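 note: ratio of well median GFP fluorescence to mean of DMSO wells on the plate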
AGP1 TOR yeast: modulators of AGP1-GFP expression in yeast TOR pathway, primary screen, cell-based, multiplex flow cytometry, S. cerevisiae, MLPCN library; 3 h; GFP as percent of DMSO wells; GFP response vs DMSO, % at 10 µM; actives 0.02% (n = 320,000);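 active = GFP response relative to DMSO above a set limit, near screen average plus 3 SD, cut at about 150% in these data; inconclusive = fewer than 70 cells counted for the yeast strain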;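 note: median GFP channel fluorescence of the gated AGP1 strain per well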
RPL19A-GFP yeast: RPL19A-GFP expression modulators in yeast, primary screen, cell-based, S. cerevisiae, multiplex flow cytometry, MLPCN; percent response vs DMSO, % at 10 µM; actives 0.3% (n = 330,000); S. cerevisiae RPL19A-GFP strain, 3 h; active compounds read low;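 active = percent response vs DMSO below 50%; inconclusive = fewer than 70 events counted for the yeast strain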;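 note: median channel GFP fluorescence of the barcoded RPL19A-GFP strain; lower means less RPL19A-GFP as with rapamycin TOR inhibition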
MEP2 TOR yeast: modulators of MEP2-GFP levels in yeast, primary screen, S. cerevisiae, multiplex flow cytometry, MLPCN library. S. cerevisiae MEP2-GFP strain, 3 h; 100% = DMSO control level. GFP response vs DMSO, % at 10 µM. actives 0.51% (n = 330,000). AID 2016, 2009;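 active = GFP response versus DMSO above a set limit, roughly screen mean plus 3 SD, cut at about 180% in these data; inconclusive = fewer than 70 cells counted for a yeast strain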;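 note: median GFP fluorescence of the barcode-gated MEP2-GFP cells per well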
VLA-4 mod pick: retest of VLA-4 allosteric modulators, confirmation, cell-based, cherry-picked plates, U937, HUTS-21 LIBS antibody. inhibition, % at 6.7 µM. AID 2813, 2010. U937 cells, HUTS-21 LIBS mAb binding, flow cytometry; LDV ligand present at threefold Kd. shares compounds with VLA-4 inh. actives 2% (n = 1,300); in the data active = inhibition above about 40%
Of the large screens only hits and unclear results are named; the others gave an inactive call (follow-up assays come after a bar, where shown).

CC1C(=O)N2CCCc3cc(S(=O)(=O)Nc4ccccc4C(N)=O)cc1c32 (configuration not stated)	none | VLA-4 mod pick inactive
C=CCN1c2ccccc2[C@]23C[C@@H](C(=O)OC)N(C(=O)c4ccc(Br)cc4)C2=NC(C(=O)OC)=C(C(=O)OC)[C@H]13	VLA-4 inh 51.2 | VLA-4 mod pick inactive
COc1ccc(N=c2ssnc2Cl)cc1	none (no result: AGP1 TOR yeast)
CCOc1ccc(S(=O)(=O)N2CCC(C(=O)NCc3ccncc3)CC2)cc1Cl	none
O=C(c1ccc(CN2CCc3ccccc3C2)cc1)N1CCc2ccccc2C1	none (no result: RPL19A-GFP yeast)
Cc1noc(C)c1S(=O)(=O)N(C)C[C@H]1Oc2ccc(NC(=O)CCC(F)(F)F)cc2C(=O)N([C@H](C)CO)C[C@@H]1C	none
NC(=O)CN1C(=O)C(=O)N(Cc2ccccc2)C1=O	none | VLA-4 mod pick inactive
O=C(O)c1c(C(=O)O)c(-c2ccc(F)cc2)n2c1CCC2	none | VLA-4 mod pick inactive
Cc1ccsc1C(=O)NC(C)c1ccccc1 (configuration not stated)	none
O=C1Nc2ccc(F)cc2C12OCCO2	VLA-4 inh 50.7 | VLA-4 mod pick inactive
COc1ccc(CC(=O)Oc2ccccc2[N+](=O)[O-])cc1	none
Cc1c(O)ccc(NS(=O)(=O)c2ccccc2)c1C	none | VLA-4 mod pick inactive
Cc1cccc(C(=O)OCC(=O)NCC2COc3ccccc3O2)c1 (configuration not stated)	none
CC(CCc1ccco1)NC(=O)Cn1ncc2c1-c1ccccc1OC2 (configuration not stated)	VLA-4 inh 56.6 | VLA-4 mod pick inactive
CCOC(=O)Nc1ccc2c(COC(=O)C(NS(=O)(=O)c3ccc(Cl)cc3)C(C)O)cc(=O)oc2c1 (configuration not stated)	none
CCCc1cc(C(=O)N2CCCC(C(=O)c3cc(C)c(OC)c(C)c3)C2)n(C)n1 (configuration not stated)	VLA-4 inh 105.9 | VLA-4 mod pick inactive
CCc1ccccc1Oc1ccc(S(=O)(=O)N2CCN(C)CC2)cn1	none
COc1cc(CCCN2C(=O)C(=O)NC[C@@H]2c2ccccc2)cc(OC)c1OC	VLA-4 inh 52.3 | VLA-4 mod pick inactive
CC(=O)[C@@]1(O)[C@H](C)CC2C3CC=C4CC(OP(=O)(O)O)CC[C@]4(C)C3CC[C@@]21C (some centres not stated)	none
Cc1ccc(C(C)C)c(OCCn2ccnc2C)c1	none
COc1ccc2sc(-c3ccccc3OC)c(-c3ccc(OCCN4CCOCC4)cc3)c2c1	none (no result: LAP4 TOR yeast, VLA-4 inh, CIT2-GFP yeast, AGP1 TOR yeast, RPL19A-GFP yeast, MEP2 TOR yeast) | VLA-4 mod pick inactive
CCOC(=O)c1sc(NC(=O)Nc2ccccc2F)nc1C	none
COc1cc2[nH]c3c(Cl)ncnc3c2cc1OC	none
COCCN1CC(=O)N2C(c3cccc(C)c3)c3[nH]c4ccccc4c3C[C@H]2C1=O (some centres not stated)	none | VLA-4 mod pick inactive
COc1ccc(N2C(=O)CC(N3CCCCC3)C2=O)cc1 (configuration not stated)	none | VLA-4 mod pick inactive
N=c1c(C(=O)NCC2CCCO2)cc2c(=O)n3ccccc3nc2n1C1CCCC1 (configuration not stated)	LAP4 TOR yeast inconclusive, CIT2-GFP yeast inconclusive, AGP1 TOR yeast inconclusive, RPL19A-GFP yeast inconclusive, MEP2 TOR yeast inconclusive
O=C1N[C@H](C(=O)O)CS1	VLA-4 inh 53.9 | VLA-4 mod pick inactive
CCc1ccc(NC(=O)Cn2cnc([N+](=O)[O-])c2)cc1	VLA-4 inh 53.8 | VLA-4 mod pick inactive
CCOC(=O)CSC1=NC(=O)/C(=C\c2ccc(OC(C)=O)cc2)S1	none
COc1cc(OC)nc(Oc2cccc(Cl)c2C)n1	none
Cc1ccc(NC(=O)Cn2c(=O)oc3ccccc32)c(C)c1	none | VLA-4 mod pick inactive
CCOC(=O)Cn1cnc2c(nnn2-c2cccc(OC)c2)c1=O	none | VLA-4 mod pick inactive
COCCNC(=S)N1CCc2cc(OC)c(OC)cc2C1c1cccs1 (configuration not stated)	none
COc1ccccc1NS(=O)(=O)c1cccc(-n2c(O)c(C=Nc3ccccc3C(=O)O)c3ccccc3c2=O)c1	none
Cc1ccc(NC(=O)c2ccc3nc(N4CCOCC4)sc3c2)c(Cl)c1	none | VLA-4 mod pick inactive
Cc1nc(NC(=O)COC(=O)C(NC(=O)c2ccco2)C(C)C)c(Cl)cc1Cl (configuration not stated)	VLA-4 inh 51.9 | VLA-4 mod pick inactive
N/C(=N\OC(=O)c1ccccc1Cl)c1ccccc1	none
O=C(c1ccc(CN2CCc3ccccc3C2)cc1)N1CCN(c2ccccc2)CC1	none | VLA-4 mod pick inactive
Cc1cc(Cl)c(S(=O)(=O)N2CCCC2)cc1OCC(=O)NC1CCCCC1	VLA-4 inh 68.3 | VLA-4 mod pick inactive
C[C@H]1C[C@@H]2[C@H]([C@@H](O)C[C@@]3(C)[C@H]2CC[C@]3(O)C(=O)CO)[C@@]2(C)C=CC(=O)C=C12	none
c1ccc(-c2sc3ccccc3c2-c2ccc(OCCN3CCOCC3)cc2)cc1	none | VLA-4 mod pick inactive
CCOC(=O)CC(=O)Nc1cc(Cl)ccc1O	none
Cc1ccc(NC(=O)COc2ncnc3c(Cl)cc(Cl)cc23)cc1[N+](=O)[O-]	none | VLA-4 mod pick inactive
O=C(N/N=C/c1cccnc1)c1ccccc1Cl	none
O=C(CSc1ccccc1)N(c1ccc(Br)cc1)c1nccs1	none
COc1ccc(C(=O)C2CCCN(Cc3c[nH]c4ccccc34)C2)c(OC)c1 (configuration not stated)	VLA-4 inh 55.1 | VLA-4 mod pick inactive
CC1CCCCN1S(=O)(=O)c1ccc(N(C(=O)c2cnccn2)C(C(=O)NC2CCCC2)c2cccs2)cc1 (configuration not stated)	none | VLA-4 mod pick inactive
Cc1ccc(S(=O)(=O)c2ccc(Cl)cc2)cc1S(=O)(=O)N(C)CC(=O)O	none | VLA-4 mod pick inactive
Cc1ccc(NC(=O)N(C)c2ccccc2)cc1	none | VLA-4 mod pick inactive
C[C@]12CCC(=O)C=C1[C@H](O)C[C@@H]1[C@@H]2[C@@H](O)C[C@@]2(C)[C@H]1CC[C@]2(O)C(=O)CO	none
COc1cc2c(c(OC)c1)C(c1cccc(OC)c1OC)CC(=O)N2 (configuration not stated)	none | VLA-4 mod pick inactive
